Inconclusive results are not listed. Unmarked numbers belong to inactive results. Calls of active or inactive are those of the source. Unless noted, calls come from the whole dose curve.
assay: Validation screen for inhibitors of Lassa infection (AID 463096); settings: Lassa virus infection, cell-based; series mostly up to 46.1 µM; activity change, negative = inhibition: at the top concentration
% is set by controls: 0 for no effect and ±100 for the full control effect.

With CN1C2CCC1CC(OC(=O)C(CO)c1ccccc1)C2 (centres undefined) the Potency was “inactive”.

Going from CC(=O)NCCc1c[nH]c2ccc(O)cc12 to O=C(O)Cc1c[nH]c2ccc(O)cc12, the “activity change, negative = inhibition” value rises from -3.76% to 16.8%.

With CC(=O)OCC1=C(C(=O)[O-])N2C(=O)[C@@H](NC(=O)CCC[C@@H](N)C(=O)[O-])[C@H]2SC1.[Zn+2] the “activity change, negative = inhibition” value was 25.5%.

assay: qHTS for Inhibitors of the Functional Ribonucleoprotein Complex (vRNP) of Lassa (LASV) Arenavirus: LASV Primary Screen - GLuc reporter signal (AID 1347082; calls by dose curve; tested in HEK293 reporter line; note: nearly all actives have a fitted effect of over 60% in size); settings: LASV minigenome vRNP, Gaussia luciferase reporter; series mostly up to 57.5 µM; activity change, negative = inhibition: at the top concentration

For C[C@@H]1OC(O[C@H]2[C@H](Oc3cc(O)c4c(=O)c(O)c(-c5ccc(O)cc5)oc4c3)O[C@H](CO)[C@@H](O)[C@@H]2O)[C@H](O)[C@H](O)[C@H]1O (some centres undefined), the “activity change, negative = inhibition” value was -6.31% [at 24.7 µM].

Going from COc1ccc2[nH]c3c(c2c1)CCNC3C (centres undefined) to COc1ccc(CCN)cc1, the “activity change, negative = inhibition” value falls from -4.53% to -5.52%.

Compared with NCC1CCC(C(=O)O)CC1 (centres undefined), CNCC(N)C(=O)O (centres undefined) is higher in “activity change, negative = inhibition” value: 1.56% for the first, 6.03% for the second.

Compared with C[N+]1([O-])CCC[C@@H]1c1cccnc1 (some centres undefined), CN1CCCCC1c1cccnc1 (centres undefined) is lower in “activity change, negative = inhibition” value: 0.0509% for the first, -4.04% for the second.

Compared with COc1cc2oc3ccccc3c(=O)c2cc1OC, O=c1cc(-c2ccc(O)c(O)c2)oc2ccccc12 is lower in “activity change, negative = inhibition” value: 7.24% for the first, -5.58% for the second.

Going from CC1=C2C(=O)OC(c3ccoc3)C2(C)CCC1 (centres undefined) to c1cncc(C2CCCN2)c1 (centres undefined), the “activity change, negative = inhibition” value rises from -4.52% to -3.79%.

Going from O=C(O)C(O)Cc1ccc(O)c(O)c1 (centres undefined) to O=C(O)Cc1c[nH]c2ccccc12, the “activity change, negative = inhibition” value rises from -2.7% to 0.994%.

Compared with CC(/C=C/C=C(\C)C(=O)O[C@@H]1O[C@H](CO[C@@H]2O[C@H](CO)[C@@H](O)[C@H](O)[C@H]2O)[C@@H](O)[C@H](O)[C@H]1O)=C\C=C\C=C(C)\C=C\C=C(/C)C(=O)O[C@@H]1O[C@H](CO[C@@H]2O[C@H](CO)[C@@H](O)[C@H](O)[C@H]2O)[C@@H](O)[C@H](O)[C@H]1O, O=c1cc(-c2ccc(O)cc2)oc2c([C@@H]3O[C@H](CO)[C@@H](O)[C@H](O)[C@H]3O)c(O)c([C@@H]3O[C@H](CO)[C@@H](O)[C@H](O)[C@H]3O)c(O)c12 is lower in “activity change, negative = inhibition” value: -1.59% for the first, -3.71% for the second.

Compared with NCCc1ccccc1, CN(C)Cc1c[nH]c2ccccc12 is higher in “activity change, negative = inhibition” value: -1.89% for the first, 4.59% for the second.

First: O=C(Nc1c(Cl)cncc1Cl)c1ccc(OC(F)F)c(OCC2CC2)c1
Second: CC(C)=CCc1c(O)cc(O)c2c1OC(c1ccc(O)cc1)CC2=O (centres undefined)
The “activity change, negative = inhibition” value of the first is higher: 27.7% for the first, 0.943% for the second.

Compared with O=c1cc(-c2ccc(O)c(O)c2)oc2cc(O[C@@H]3O[C@H](CO)[C@@H](O)[C@H](O)[C@H]3O)cc(O)c12, Cc1cc(O)c2c(c1)O[C@@]1(C)CC[C@H]3C(C)(C)CCCC34CO[C@@H]2[C@H]41 (some centres undefined) is lower in “activity change, negative = inhibition” value: -0.752% for the first, -11.7% for the second.

First: CC1=C(/C=C/C(C)=C/C=C/C(C)=C/C=C/C=C(C)/C=C/C=C(C)/C=C/C2=C(C)C[C@@H](O)CC2(C)C)C(C)(C)C[C@H](O)C1
Second: CCN1C[C@]2(COC(=O)c3ccccc3N3C(=O)CC(C)C3=O)CC[C@H](OC)[C@@]34C5C[C@@H]6[C@@H](OC)C[C@@](O)(C5[C@H]6OC)[C@](O)([C@@H](OC)C23)[C@@H]14 (some centres undefined)
The “activity change, negative = inhibition” value of the first is lower: -16.8% for the first, -3.52% for the second.

Going from C[C@@H](O)[C@H]1C(=O)N2C(C(=O)OCOC(=O)C(C)(C)C)=C(SC3CN(C4=NCCS4)C3)[C@H](C)[C@H]12 to CC(=O)OCC1=C(C(=O)[O-])N2C(=O)[C@@H](NC(=O)CCC[C@@H](N)C(=O)[O-])[C@H]2SC1.[Zn+2], the “activity change, negative = inhibition” value falls from -2.28% to -13.3%.

Compared with CNCC/C=C/c1cccnc1, CN(CCCC(=O)c1cccnc1)N=O is higher in “activity change, negative = inhibition” value: -2.72% for the first, 0.326% for the second.

Compared with C[Se]CC[C@H](N)C(=O)O, C[C@H]1CC[C@@H]2N(C1)C[C@H]1[C@@H]3C[C@H]4[C@@H](CC(=O)[C@H]5C[C@@H](O)CC[C@@]54C)[C@@H]3CC[C@H]1[C@]2(C)O is lower in “activity change, negative = inhibition” value: 12.5% for the first, -4.52% for the second.

First: Cn1cccc1-c1cccnc1
Second: COc1cc2c(c(OC)c1OC)-c1c(cc3c(c1OC)OCO3)C[C@H](C)[C@@](C)(O)C2
The “activity change, negative = inhibition” value of the first is higher: -8.77% for the first, -12.9% for the second.

First: CCCC/C=C/CCCCO
Second: CC(CC=O)CCCC(C)(C)O (centres undefined)
The “activity change, negative = inhibition” value of the first is lower: -33.1% [at 115 µM] for the first, -13.7% [at 115 µM] for the second.

Compared with c1cncc([C@@H]2CCCCN2)c1, CC1=C(O)C(=O)[C@@H]2O[C@@H]2C1=O is lower in “activity change, negative = inhibition” value: 7.98% [at 115 µM] for the first, -2.67% [at 115 µM] for the second.

For O=c1cc(-c2ccccc2)oc2cc(O)c(O)c(O)c12, the Potency was “inactive”.
With CN1C2CCC1CC(OC(=O)C(CO)c1ccccc1)C2 (centres undefined) the Potency was “inactive”.
In the case of CC(=O)NCCc1c[nH]c2ccc(O)cc12, the Potency is reported as “inactive”.
In the case of O=C(O)Cc1c[nH]c2ccc(O)cc12, the Potency is reported as “inactive”.
For O=c1c(O)c(-c2ccc(O)c(O)c2)oc2cc(O)ccc12, the Potency was “inactive”.

assay: qHTS for Inhibitors of the Functional Ribonucleoprotein Complex (vRNP) of Lassa (LASV) Arenavirus: Viability assay - alamar blue signal for LASV Primary Screen (AID 1347083; calls by dose curve; tested in HEK293 reporter line; note: nearly all actives have a fitted effect of over 80% in size); settings: cell viability, alamar blue fluorescence (LASV minigenome counter-screen); series mostly up to 57.5 µM; activity change, negative = reduced viability: at the top concentration

In the case of C[C@@H]1OC(O[C@H]2[C@H](Oc3cc(O)c4c(=O)c(O)c(-c5ccc(O)cc5)oc4c3)O[C@H](CO)[C@@H](O)[C@@H]2O)[C@H](O)[C@H](O)[C@H]1O (some centres undefined), the “activity change, negative = reduced viability” value is reported as 41.3% [at 24.7 µM].

Compared with COc1ccc2[nH]c3c(c2c1)CCNC3C (centres undefined), COc1ccc(CCN)cc1 is lower in “activity change, negative = reduced viability” value: 0.0108% for the first, -3.34% for the second.

First: NCC1CCC(C(=O)O)CC1 (centres undefined)
Second: CNCC(N)C(=O)O (centres undefined)
The “activity change, negative = reduced viability” value of the first is lower: -14.9% for the first, -7.47% for the second.

Going from C[N+]1([O-])CCC[C@@H]1c1cccnc1 (some centres undefined) to CN1CCCCC1c1cccnc1 (centres undefined), the “activity change, negative = reduced viability” value rises from -1.23% to 10.8%.

First: COc1cc2oc3ccccc3c(=O)c2cc1OC
Second: O=c1cc(-c2ccc(O)c(O)c2)oc2ccccc12
The “activity change, negative = reduced viability” value of the first is higher: -0.406% for the first, -9.23% for the second.

Compared with CC1=C2C(=O)OC(c3ccoc3)C2(C)CCC1 (centres undefined), c1cncc(C2CCCN2)c1 (centres undefined) is higher in “activity change, negative = reduced viability” value: 0.927% for the first, 8.65% for the second.

First: O=C(O)C(O)Cc1ccc(O)c(O)c1 (centres undefined)
Second: O=C(O)Cc1c[nH]c2ccccc12
The “activity change, negative = reduced viability” value of the first is higher: 5.73% for the first, 1.11% for the second.

Going from CC(/C=C/C=C(\C)C(=O)O[C@@H]1O[C@H](CO[C@@H]2O[C@H](CO)[C@@H](O)[C@H](O)[C@H]2O)[C@@H](O)[C@H](O)[C@H]1O)=C\C=C\C=C(C)\C=C\C=C(/C)C(=O)O[C@@H]1O[C@H](CO[C@@H]2O[C@H](CO)[C@@H](O)[C@H](O)[C@H]2O)[C@@H](O)[C@H](O)[C@H]1O to O=c1cc(-c2ccc(O)cc2)oc2c([C@@H]3O[C@H](CO)[C@@H](O)[C@H](O)[C@H]3O)c(O)c([C@@H]3O[C@H](CO)[C@@H](O)[C@H](O)[C@H]3O)c(O)c12, the “activity change, negative = reduced viability” value falls from 15.3% to -2.69%.

Compared with NCCc1ccccc1, CN(C)Cc1c[nH]c2ccccc12 is lower in “activity change, negative = reduced viability” value: 17.4% for the first, 8.3% for the second.

Going from O=C(Nc1c(Cl)cncc1Cl)c1ccc(OC(F)F)c(OCC2CC2)c1 to CC(C)=CCc1c(O)cc(O)c2c1OC(c1ccc(O)cc1)CC2=O (centres undefined), the “activity change, negative = reduced viability” value rises from 0.329% to 6.52%.

Going from O=c1cc(-c2ccc(O)c(O)c2)oc2cc(O[C@@H]3O[C@H](CO)[C@@H](O)[C@H](O)[C@H]3O)cc(O)c12 to Cc1cc(O)c2c(c1)O[C@@]1(C)CC[C@H]3C(C)(C)CCCC34CO[C@@H]2[C@H]41 (some centres undefined), the “activity change, negative = reduced viability” value falls from 6.31% to -5.97%.

Compared with CC1=C(/C=C/C(C)=C/C=C/C(C)=C/C=C/C=C(C)/C=C/C=C(C)/C=C/C2=C(C)C[C@@H](O)CC2(C)C)C(C)(C)C[C@H](O)C1, CCN1C[C@]2(COC(=O)c3ccccc3N3C(=O)CC(C)C3=O)CC[C@H](OC)[C@@]34C5C[C@@H]6[C@@H](OC)C[C@@](O)(C5[C@H]6OC)[C@](O)([C@@H](OC)C23)[C@@H]14 (some centres undefined) is higher in “activity change, negative = reduced viability” value: 4.89% for the first, 18.2% for the second.

Compared with C[C@@H](O)[C@H]1C(=O)N2C(C(=O)OCOC(=O)C(C)(C)C)=C(SC3CN(C4=NCCS4)C3)[C@H](C)[C@H]12, CC(=O)OCC1=C(C(=O)[O-])N2C(=O)[C@@H](NC(=O)CCC[C@@H](N)C(=O)[O-])[C@H]2SC1.[Zn+2] is lower in “activity change, negative = reduced viability” value: 27.3% for the first, -2.98% for the second.

First: CNCC/C=C/c1cccnc1
Second: CN(CCCC(=O)c1cccnc1)N=O
The “activity change, negative = reduced viability” value of the first is lower: 1.98% for the first, 9.08% for the second.

Compared with C[Se]CC[C@H](N)C(=O)O, C[C@H]1CC[C@@H]2N(C1)C[C@H]1[C@@H]3C[C@H]4[C@@H](CC(=O)[C@H]5C[C@@H](O)CC[C@@]54C)[C@@H]3CC[C@H]1[C@]2(C)O is lower in “activity change, negative = reduced viability” value: 19.7% for the first, 13.3% for the second.

Going from Cn1cccc1-c1cccnc1 to COc1cc2c(c(OC)c1OC)-c1c(cc3c(c1OC)OCO3)C[C@H](C)[C@@](C)(O)C2, the “activity change, negative = reduced viability” value falls from -1.04% to -10.6%.

Going from CCCC/C=C/CCCCO to CC(CC=O)CCCC(C)(C)O (centres undefined), the “activity change, negative = reduced viability” value rises from -14.7% [at 115 µM] to 14% [at 115 µM].

First: c1cncc([C@@H]2CCCCN2)c1
Second: CC1=C(O)C(=O)[C@@H]2O[C@@H]2C1=O
The “activity change, negative = reduced viability” value of the first is higher: 2.2% [at 115 µM] for the first, -2.57% [at 115 µM] for the second.

For O=c1cc(-c2ccccc2)oc2cc(O)c(O)c(O)c12, the Potency was “inactive”.
In the case of CN1C2CCC1CC(OC(=O)C(CO)c1ccccc1)C2 (centres undefined), the Potency is reported as “inactive”.
In the case of CC(=O)NCCc1c[nH]c2ccc(O)cc12, the Potency is reported as “inactive”.
In the case of O=C(O)Cc1c[nH]c2ccc(O)cc12, the Potency is reported as “inactive”.
With O=c1c(O)c(-c2ccc(O)c(O)c2)oc2cc(O)ccc12 the Potency was “inactive”.

Source: PubChem BioAssay (NCATS)
